High-throughput results (PubChem BioAssay)
Compounds with a hit are over-represented: about 2.1% of the library has one in this group of screens.
FUS suppressor = qHTS for Suppressors of FUS Proteinopathy: Primary screen using FUS-linked yeast assay; actives 0.24% (n = 390,000); S. cerevisiae FUS-expressing, growth rescue, OD600, 24 h; AID 1347120, 2019; Potency, µM (top dose mostly 76.6 µM), hits mostly activators;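 also: plate controls were DMSO vehicle for no effect and reference control for full effect; nearly all actives have a fitted effect of over 55% in size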
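Absorbance at 600 nm, taken 24hr after compound addition, measured rescue of FUS-yeast growth at 30C. Induction used 2% galactose with seeding at OD 0.005. Controls: CP55940 from 92uM final, DMSO only.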
TDP-43 yeast inh = qHTS of TDP-43 Inhibitors | TDP-43 expressing yeast growth rescue, BacTiter-Glo, 24 h | actives 1.8% (n = 410,000) | Potency, µM (doses to about 46.1 µM), for the others: at the highest dose growth rescue (activation), usual class: activators; also: % of control where 0% means no effect; nearly all actives have a fitted effect of over 50% in size
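Galactose-induced TDP-43 yeast, OD600=0.02, compound pinned; 24 hr, 30 deg C; BacTiter-Glo luminescence for growth. Inhibitors of TDP-43 toxicity read as activators.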
TSG101-PTAP inh = qHTS Assay for Iinhibitors of HIV-1 Budding by Blocking the Interaction of PTAP/TSG101. Fluorescence polarization, FITC-PTAP peptide / Tsg101 binding. Potency, µM (top dose mostly 115 µM), without a hit: at the top dose activity change, negative = inhibition, actives largely listed as inhibitors. 340,000 tested, under 10 active. AID 493005, 2010; active = well fitted inhibition curve with a large enough effect in the main read-out, with a control signal flat, not every such curve was filed as active; inconclusive = small, poorly fitted or top-dose-only effect, or effect the other way, or a change in a side signal; inactive = no such curve, though single readings can be large or run the other way; also: % of control where 0% means no effect
Target sequence (Q99816 whole entry, looked up): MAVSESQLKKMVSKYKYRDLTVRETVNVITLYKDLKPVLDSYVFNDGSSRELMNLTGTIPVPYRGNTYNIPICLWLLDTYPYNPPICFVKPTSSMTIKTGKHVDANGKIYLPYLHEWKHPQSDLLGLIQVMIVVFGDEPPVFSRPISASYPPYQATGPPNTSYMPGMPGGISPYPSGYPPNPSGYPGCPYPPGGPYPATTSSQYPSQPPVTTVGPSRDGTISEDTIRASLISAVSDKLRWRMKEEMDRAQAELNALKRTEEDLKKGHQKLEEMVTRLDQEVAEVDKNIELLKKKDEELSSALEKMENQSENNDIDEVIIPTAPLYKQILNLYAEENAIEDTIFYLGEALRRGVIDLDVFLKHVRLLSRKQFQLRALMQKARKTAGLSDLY
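Fluorescence polarization binding of Tsg101 binding domain (10 uM final) to FITC-labeled PTAP peptide (50 nM final) in HEPES pH 7.5 buffer with NaCl, Tween 20, EDTA, TCEP. Compounds added before peptide; binding 20 min at RT.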
aSyn yeast inh = qHTS of alpha-syn Inhibitors | Yeast expressing alpha-synuclein, growth rescue, BacTiter-Glo, 24 h | Potency, µM (titrated, usually from 46.1 µM), for inactives: at the highest dose growth rescue (activation), most hits filed as activators | actives 0.14% (n = 370,000) | AID 652106, 2013; also: % of control where 0% means no effect; nearly all actives have a fitted effect of over 65% in size
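Galactose-induced alpha-syn yeast (OD600=0.02, raffinose-pregrown) + pinned cpd, 24 hr, 30 deg C; growth by BacTiter-Glo luminescence. Growth restoration scores as activation.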
Abeta yeast res = qHTS for compounds that reverse cellular toxicity of Amyloid beta (A-beta) peptide in yeast: Primary Screen; yeast expressing A-beta42, growth rescue, OD600, 48 h; response scale: 0% DMSO, 100% iron-clioquinol control; Potency, µM (series often up to 46.1 µM), hits mostly activators; actives 0.063% (n = 410,000); also: nearly all actives have a fitted effect of over 55% in size
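Yeast growth medium received pinned compounds, then yeast cells expressing toxic A-beta were added; plates incubated at 30 C for 48 hr. Growth read as absorbance at 600 nm, normalized to DMSO and equimolar FeCl3 plus clioquinol controls.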
Starred values were filed as active, the others as inactive; i = inactive; ? = inconclusive; · = no result given; [ ] = dose if it differs, or a comment. Unless noted, calls follow the shape of the dose curve; as a rule, active = well fitted curve in the direction sought with a large enough effect; inconclusive = small, poorly fitted or top-dose-only effect, or another doubt; inactive = no such curve, though single readings can be large; an effect the other way counts as inactive or inconclusive. Potency is read from the fitted curve at half-maximal effect.

SMILES	FUS suppressor	TDP-43 yeast inh	TSG101-PTAP inh	aSyn yeast inh	Abeta yeast res
COc1ccc(-n2c(-c3ccc(F)cc3)cn3c4c(=O)n(C)c(=O)n(C)c4nc23)cc1	i	6%	·	·	i
Cc1c(C(=O)Nc2ccc3c(c2)OCCO3)sc2ncnc(N3CCCCC3C)c12 (centres undefined)	i	16µM*	3%	5%	i
O=C(COc1ccccc1C(=O)Nc1ccccc1)Nc1ccc(-c2ccccc2)cc1	·	·	·	2%	·
COc1cc(C2C(C(=O)c3cc4ccccc4o3)=C(O)C(=O)N2CCN2CCOCC2)ccc1OCCC(C)C (centres undefined)	28µM*	11%	1%	3%	i
CCOc1ccc(CNC(=O)c2cccc(NC(=O)N3CCSc4ncccc43)c2)cc1OC	i	7%	·	·	i
Cc1cccn2c(=O)c3cc(C(=O)N4CCCCC4)sc3nc12	i	11µM*	-2%	-1%	i
CC1CCN(C(=O)C2CCN(S(=O)(=O)c3cc(Cl)ccc3Cl)CC2)CC1	i	13µM*	-5%	3%	?
CC(C)(C)c1nnc(N/N=C/c2ccccc2)n(N)c1=O	·	0%	-1%	-1%	i
Cc1ccc(C)c(NC(=O)N2CCc3ccccc3C2)c1	i	20µM*	-7%	3%	i
N/C(Cc1ccc([N+](=O)[O-])cc1)=N\OC(=O)c1ccccc1F	i	11µM*	-1%	1%	i
COC(=O)c1ccc(/C=N/OCC(=O)NCc2ccc(F)cc2)cc1	i	32µM*	2%	0%	i
COc1ccc(S(=O)(=O)Nc2ccc3oc4c(c3c2)CCCC4)cc1	i	35µM*	·	·	i
Cc1noc(Cn2c(=O)c3cc4c(cc3n(CC(=O)Nc3ccccc3F)c2=O)OCO4)n1	i	11%	·	·	i
C=CCNC(=S)N/N=C/c1ccc(C(C)(C)C)cc1	i	-5%[0.397 µM]	2%	1%	7.9µM*
O=C(CSc1nc2ccccc2o1)NCc1ccc2c(c1)OCO2	i	14µM*	0%	0%	i
Cn1c(-c2ccccc2)cc2c3no[n+]([O-])c3ccc21	i	3.5µM*	-3%	11%	i
CC(C)(C)S(=O)(=O)c1nc2ccccc2s1	i	-7%	-2%	-2%	i
CC(C)c1onc(C(=O)Nc2cccc(Cl)c2)c1[N+](=O)[O-]	i	10µM*	-6%	-5%	i
CCOc1ccc(C(=O)N2CC(=O)Nc3ccc(C)cc3C2c2ccc(F)cc2)cc1OCC (centres undefined)	i	-7%	·	·	i
COc1ccc(NC(=O)CSc2nc3sc4c(c3c(=O)n2-c2ccc(OC)cc2)CCN(C)C4)cc1	?	4%	-2%	-1%	i
O=C(NN=C1CCCCCC1)NC1CCCCC1	i	-4%	0%	-10%	i
O=C(c1ccccc1)c1ccc2cc(O)ccc2c1	i	11µM*	-3%	-31%	i
O=C(Nc1cccc(Br)c1)c1ccccc1-c1ccccc1	i	16µM*	-2%	0%	?
Cc1cc(OCC(=O)N(C)Cc2ccccc2)ccc1Br	i	25%	0%	13%	?
O=C(NC(=S)NCc1ccccc1)c1cccs1	i	13µM*	-3%	-13%	?
SMILES	FUS suppressor	TDP-43 yeast inh	TSG101-PTAP inh	aSyn yeast inh	Abeta yeast res
Clc1ccc(N2CCN(c3ccnc(Cl)n3)CC2)cc1	i	18µM*	1%	?	i
Cc1cc(C)nc(SC2=CS(=O)(=O)c3ccccc32)n1	i	26%	-5%	3%	i
Cc1ccc(CN2C(=O)c3ccccc3Sc3ccc(C(=O)NC4CCCCC4)cc32)cc1	i	8%	·	·	i
CC(/C=C/c1ccccc1)=N\NC(N)=S	i	13µM*	1%	0%	i
CCOc1ccccc1NS(=O)(=O)c1c(C(=O)OC)sc2cccc(F)c12	i	4%	·	·	i
Oc1ccccc1-c1cc(-c2ccco2)[nH]n1	i	20%	0%	-2%	i
O=C(C1CCN(S(=O)(=O)c2ccc(Cl)s2)CC1)N1CCN(c2ccccc2)CC1	·	14µM*	0%	21%	i
Cc1cccc(OC(C)C(=O)N2CCC(c3nc4ccccc4o3)CC2)c1C (centres undefined)	i	29%	·	·	i
S=c1[nH]nc(-c2ccc(Cl)cc2)n1-c1ccc2c(c1)OCCO2	i	-1%	0%	-9%	i
CC1(Cc2ccccc2OC(F)(F)F)C(=O)Nc2ccc(-c3ccsc3)cc21 (centres undefined)	i	20µM*	·	-61%	i
CC1CN(c2nc(N(C)c3ccccc3)nc(N)c2[N+](=O)[O-])CC(C)O1 (centres undefined)	i	2%	-8%	13%	i
Cc1ccc(CSCC(=O)Nc2ccc3c(c2)OCO3)cc1	i	26%	-7%	5%	i
CN(C)S(=O)(=O)c1ccc2c(c1)N(CC(=O)NCc1ccccc1)C(=O)C1CCCCN21 (centres undefined)	i	0%[9.22 µM]	·	·	i
COC(=O)Oc1c(Br)c(=O)oc2ccccc12	i	3.5µM*	-3%	12%	i
COC(=O)C1=C(C)N(c2ccc(Cl)c(Cl)c2)C(=O)C1	i	13µM*	-11%	-11%	i
Cc1cc(NC(=S)NC(=O)C2CC2)ccc1Br	i	16µM*	0%	-37%	i
